Source: PubChem (several laboratories)
Shown are actives, neighbours in structure and some others; about 4.9% of the full set was active somewhere.
PP1 inh: counter-screen for PP5 inhibitors: inhibitors of human PP1-alpha; P62136; purified PP1alpha, OMFP fluorescence; inhibition, % at 6.7 µM; 320,000 tested, 0.9% active; AID 2235;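 active = inhibition above the mean inhibition of all tested compounds plus 3 SD, computed separately for each screening campaign, cut at about 15% in these data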
Target sequence (P62136 whole entry, looked up): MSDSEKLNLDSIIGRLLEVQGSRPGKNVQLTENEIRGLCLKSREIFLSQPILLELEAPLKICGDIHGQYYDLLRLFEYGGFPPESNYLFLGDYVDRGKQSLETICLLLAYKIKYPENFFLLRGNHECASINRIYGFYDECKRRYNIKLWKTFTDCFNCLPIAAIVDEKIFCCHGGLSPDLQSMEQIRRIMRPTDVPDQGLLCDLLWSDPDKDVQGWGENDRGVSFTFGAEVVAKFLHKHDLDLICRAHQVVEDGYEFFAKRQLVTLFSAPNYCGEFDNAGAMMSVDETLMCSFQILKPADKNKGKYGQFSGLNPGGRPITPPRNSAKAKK
CSC inhib: blocks cancer stem cells | inhibition, % at 7.5 µM | 300,000 tested, 1.1% active | cancer stem cell-like cells viability, luminescence; in the data active = inhibition above about 75%; inconclusive = no clear call, values can overlap the other calls; tested in HMLE shEcad cells
Calb FLC: affects C. albicans growth with fluconazole | C. albicans CaCi-2 (fluconazole-resistant clinical isolate) + fluconazole, Alamar Blue growth, 48 h | growth inhibition, % (test concentration not listed) | AID 1979 | 300,000 tested, 0.57% active;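 active = growth inhibition above about 58% in most replicates, limit read from the data, passing the limit was not always enough; inconclusive = exactly half the replicates above a set limit; inactive = most replicates below a set limit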;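 also: all wells also contain fluconazole at 8 µg/ml as a sub-toxic cotreatment; 0% = median of DMSO wells and 100% = median of geldanamycin control wells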
Mdm2-MdmX inh: inhibitors of human Mdm2/MdmX interaction; O15151+Q00987; SaOS-2 split-luciferase Mdm2/MdmX complementation, luminescence; inhibition, % at 8 µM; 330,000 tested, 3% active;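 active = inhibition of at least 50% at 8 µM in the primary screen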
Beta apoptosis: beta cell apoptosis inhibition; INS-1E cytokine-induced death, ATP luminescence, 48 h; percent of positive-control rescue, neutral wells zero; protection from apoptosis, % (test concentration not listed); 300,000 tested, 0.8% active; AID 435005;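 active = Every replicate reaches about 75%, or at least half do and their mean reaches it too, limit read from the data; inconclusive = At least half of replicates reach the limit but their mean does not; inactive = Under half of replicates reach the limit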;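 also: 0% = cytokine-treated negative control wells and 100% = positive control rescue; higher means more ATP so stronger rescue from cytokine killing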
PP5 primary: PP5 (human) phosphatase inhibition. P53041. purified PP5c, OMFP substrate fluorescence. inhibition, % at 6.7 µM. 320,000 tested, 0.18% active;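 active = inhibition above the campaign's mean inhibition across all tested compounds plus 3 SD, cut at about 9.5% in these data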;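 also: 0% = DMSO only and 100% = 100 µM cantharidin control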
PP1 inh confirm: human PP1 phosphatase inhibition, confirmation. inhibition, % at 6.7 µM. shares compounds with PP1 inh. AID 2358. purified PP1alpha, OMFP substrate fluorescence. 1,900 tested, 52% active;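 active = mean PP1 inhibition above a set limit taken from the earlier primary screen, cut at about 15% in these data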
PP5 counter: counter-screen for PP1 inhibitors: human PP5 phosphatase inhibition; inhibition, % at 6.7 µM; 1,900 tested, 4% active; shares compounds with PP1 inh; AID 2360; purified PP5c, OMFP fluorescence;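 active = mean PP5 inhibition over triplicate wells above about 9.5% taken from the earlier PP1 screen, limit read from the data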
* hit, by the source's call.

For Cc1ccc(NC2c3ncccc3C(=O)N2Cc2cccs2)cc1 (configuration not stated) the results were PP1 inh 23*, CSC inhib 5, Calb FLC -21, Mdm2-MdmX inh 13, Beta apoptosis -4, PP5 primary 5, PP1 inh confirm 20* and PP5 counter -2.
Screening NC(=O)CC(NC(=O)Cc1cccc2ccccc12)c1ccc(N2CCc3ccccc3C2)c([N+](=O)[O-])c1 (configuration not stated) returned PP1 inh 18*, CSC inhib inconclusive, Calb FLC -3, Mdm2-MdmX inh 49, Beta apoptosis -9, PP5 primary 1, PP1 inh confirm 17* and PP5 counter -1.
For CCCCn1c(N)c(N(CC(C)C)C(=O)c2ccc([N+](=O)[O-])o2)c(=O)[nH]c1=O the results were PP1 inh -1, CSC inhib 5, Mdm2-MdmX inh 17, Beta apoptosis -6 and PP5 primary 1.
CC1=C/C(=N\OS(=O)(=O)c2ccccc2)C(C(C)C)=CC1=O was read as PP1 inh 1, CSC inhib 62, Beta apoptosis inconclusive and PP5 primary 2.
Screening CC(=O)C1=C(O)C(=O)N(c2cccc(Br)c2)C1c1ccc(Br)cc1 (configuration not stated) returned PP1 inh 29*, CSC inhib 0, Calb FLC 22, Mdm2-MdmX inh 8, Beta apoptosis 4, PP5 primary 1, PP1 inh confirm 25* and PP5 counter -3.
Screening O=C(/C=C/c1cn(-c2ccccc2)nc1-c1ccccc1)Nc1ccc(C(=O)O)cc1 returned PP1 inh 19*, CSC inhib 10, Calb FLC -1, Mdm2-MdmX inh 9, Beta apoptosis 0, PP5 primary 4, PP1 inh confirm 9 and PP5 counter 4.
Cc1nn(C)cc1/C=N/NC(=O)Cn1nnc(N)n1 was read as PP1 inh -1, CSC inhib -12, Calb FLC 0, Mdm2-MdmX inh 29, Beta apoptosis 2 and PP5 primary 3.
Screening N#C/C(=C/c1cn(-c2ccccc2)nc1-c1cccc(OCc2ccccc2)c1)C(=O)NCCCn1ccnc1 returned PP1 inh 21*, CSC inhib inconclusive, Calb FLC 1, Mdm2-MdmX inh 28, Beta apoptosis 4, PP5 primary 1, PP1 inh confirm 13 and PP5 counter 1.
`CC1(C)S/C(=N/N=C/c2cccs2)NC1=O` gave PP1 inh 0, CSC inhib -5, Calb FLC 13, Mdm2-MdmX inh 7, Beta apoptosis -3 and PP5 primary 1.
Screening CCn1c(=O)c(C(=O)NNC(=O)c2ccccc2Cl)c(O)c2ccccc21 returned PP1 inh 19*, Calb FLC 6, Mdm2-MdmX inh 34, Beta apoptosis -3, PP5 primary 1, PP1 inh confirm 14 and PP5 counter -2.
`COCCn1c(-c2ccc(OC)cc2)cnc1N` gave PP1 inh 2, CSC inhib 31, Calb FLC 25, Mdm2-MdmX inh 5, Beta apoptosis -4 and PP5 primary 0.
COc1ccccc1C1C2=C(N=c3s/c(=C/c4cccc(OCC(=O)O)c4)c(=O)n31)c1ccccc1CC2 (configuration not stated) was read as PP1 inh 20*, CSC inhib 48, Beta apoptosis -3, PP5 primary 3, PP1 inh confirm 19* and PP5 counter 0.
For CN(CC(=O)Nc1ccc(Cl)cc1)C(=O)C1CCCC1 the results were Mdm2-MdmX inh 2.
`O=C(CSc1nc2c(sc3ccccc32)c(=O)n1CCc1ccccc1)NCc1ccco1` gave PP1 inh 3, CSC inhib -1, Calb FLC -4, Mdm2-MdmX inh 18 and PP5 primary 4.
Screening COC(=O)CCC(=O)OC1(C)C(=O)C2=CN(Cc3ccccc3)C(c3ccc(OC)cc3)=CC2=C(Br)C1=O (configuration not stated) returned PP1 inh 21*, CSC inhib -2, Calb FLC 24, Mdm2-MdmX inh 12, Beta apoptosis -2, PP5 primary 10*, PP1 inh confirm 9 and PP5 counter 28*.
